Assay: COS7 lysate on small-molecule microarray, probe aHis, 635 nm (AID 1123);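 note: z-score combines 667nm fluorescence intensity with signal-to-noise per printed compound spot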
Conditions: COS7 cell lysate, fluorescence, higher = more signal

Row | SMILES | composite z-score
1 | CC(C)CCN1CCc2nc(COc3ccccc3)c3c(c2C1)CO[C@@H](C)C3 | 0.965
2 | O=C(NN=C1C[C@@H](O)[C@@H](O)[C@@H]2[C@@H]3C(=O)N(Cc4ccccc4)C(=O)[C@@H]3CC[C@@H]12)OCc1ccccc1 | -0.723
3 | CO[C@@H]1COC(=O)[C@@H](C)COC(=O)[C@@H](C)NC(=O)CC=C[C@@H]1C | -0.566
4 | CO[C@@H]1COC(=O)CC=C[C@@H](C)[C@@H]2C=C[C@H](O)[C@@H](COC(=O)CC=C[C@H]1C)O2 | -1.01
5 | COC(=O)[C@@H]1CC[C@H](C)[C@@H](c2ccc(C)cc2)N1C(=O)c1ccc(C=NO[C@H](C)c2cn([C@H](CO)Cc3ccccc3)nn2)cc1 | -0.141
6 | CCC=CCCC(OC(=O)c1ccc(Br)cc1)C1=CCCCC1=O (stereo not drawn) | 0.678
7 | CO[C@H]1COC(=O)[C@@H](C)COC(=O)[C@H](COCc2ccccc2)NC(=O)CC=C[C@H]1C | -1.73
8 | CCOC(=O)CCN1C(=O)[C@H]2[C@H]3[C@H](O)[C@H](O)CC(=NOCC(C)C)[C@H]3CC[C@H]2C1=O | 0.163
9 | C#CCCCON=C1C[C@@H](O)[C@@H](O)[C@@H]2[C@@H]3C(=O)N(CC)C(=O)[C@@H]3CC[C@@H]12 | 0.248
10 | CON=C1[C@H]2CCn3c(=O)n(-c4ccccc4)c(=O)n3[C@H]2[C@H](O)[C@@H]2O[C@H]12 | -0.364
11 | CC(C)=CCCC(C)=CCON=C1C[C@@H](O)[C@@H](O)[C@@H]2[C@@H]3C(=O)N(C(C)(C)C)C(=O)[C@@H]3CC[C@@H]12 | -0.13
12 | CC(C)(C)N1C(=O)[C@H]2[C@H]3[C@H](O)[C@H](O)CC(=O)[C@@H]3CC[C@H]2C1=O | 0.113
13 | CC(=O)OC[C@H]1O[C@H](CC=NO[C@H](C)c2cn([C@H](CO)Cc3ccccc3)nn2)C=C[C@@H]1OC(C)=O | 0.154
14 | C=Cc1ccc([C@H]2N[C@H](C(=O)O)CC[C@@H]2C)cc1 | -0.344
15 | O=C(C=Cc1ccc2c(c1)OCO2)c1ccc(F)cc1 | -0.542
16 | C[C@@H]1CC[C@H]2C(=O)O[C@@H](Cc3ccccc3)CN2[C@H]1c1ccc(Br)cc1 | 0.871
17 | C=CC1=C[C@H](O)[C@@H]2O[C@@H]2C12OCCCO2 | -0.281

Row | SMILES | composite z-score
18 | CCN1C(=O)[C@H]2[C@H]3[C@H](O)[C@H](O)CC(=NO[C@@H](C)c4cn([C@H](CO)Cc5ccccc5)nn4)[C@@H]3CC[C@H]2C1=O | 0.875
19 | CCOC(=O)[C@H](Cc1ccccc1)NC(=O)CCC1CC(OC(=O)NCc2ccc3c(c2)OCO3)CC2(CCCC(COC(=O)NCCC(C)C)O2)O1 (stereo partly drawn) | 0.394
20 | O=C1[C@H]2[C@H]3[C@H](O)[C@H](O)CC(=NOC[C@@H](O)COCc4ccco4)[C@H]3CC[C@H]2C(=O)N1C[C@@H]1CCCO1 | -0.736
21 | CC(C)=NO[C@H](C)c1cn([C@H](CO)Cc2ccccc2)nn1 | 0.559
22 | O=C1CCCC=C1C(O)CCCCBr (stereo not drawn) | 1.1
23 | COC(=O)CC=C[C@@H](C)[C@@H](C=NOC[C@@H](O)[C@H]1O[C@@H]2OC(C)(C)O[C@@H]2[C@H]1O)NS(=O)(=O)c1ccc(C)cc1 | -0.152
24 | CCOC(=O)[C@H](Cc1ccccc1)NC(=O)CCC1CC(OC(=O)NCCc2ccc(F)cc2)CC2(CCCC(COC(=O)NCc3ccccc3)O2)O1 (stereo partly drawn) | 0.244
25 | COC(=O)CC=C[C@@H](C)[C@@H](C=NOC(C)CN1CCCc2nc(C)c(C)cc21)OC (stereo partly drawn) | 0.132
26 | O=C1CCCC=C1C(O)CCOC(c1ccccc1)(c1ccccc1)c1ccccc1 (stereo not drawn) | -0.447
27 | C[C@@H]1C=CCC(=O)OC[C@H]2O[C@@H](C=C[C@@H]2O)[C@H](C)C=CCC(=O)OC1 | -1.26
28 | CO[C@@H]1C=CCC(=O)N[C@@H](C)C(=O)OC[C@@H](OC)[C@H](C)CCCC(=O)OC[C@H]1C | -1.96
29 | Cc1ccc(S(=O)(=O)OC[C@H]2CN3[C@H](c4ccc(Br)cc4)[C@@H](C)CC[C@H]3C(=O)O2)cc1 | 0.393
30 | CC(C)=CCCC(C)=CCON=C1C[C@@H](O)[C@@H](O)[C@@H]2[C@@H]3C(=O)N(C4CCCCC4)C(=O)[C@@H]3CC[C@@H]12 | -0.112
31 | O=C1C=C[C@@H](O)[C@@H]2[C@@H]3C(=O)N(C[C@@H]4CCCO4)C(=O)[C@@H]3CC[C@@H]12 | -0.17
32 | CCOC(=O)[C@H](CC(C)C)NC(=O)CCC1CC(OC(=O)NCc2cccc3ccccc23)CC2(CCCC(COC(=O)NCCCN3CCCC3=O)O2)O1 (stereo partly drawn) | 0.444
33 | Cc1ccc(S(=O)(=O)N[C@H]2COC(=O)CC=C[C@@H](C)COC(=O)CC=C[C@@H]2C)cc1 | -0.688
